Source: PubChem
This is a sample that favours compounds with a hit; in the whole collection about 2.2% have one here.
NPR2 activator: GC-B (human) receptor activation. P20594. HEK293-GC-B cells, CNP EC30, cGMP TR-FRET; 0% at EC30 CNP, 100% saturating CNP. activation, % at 10 µM. actives 0.11% (n = 370,000);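 active means activation at 10 µM reaching about 35% in either raw or pattern-adjusted values, limit read from the data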
Rce1 inhib: inhibitors of yeast Ras-converting enzyme. Q03530. yeast membranes, quenched prenylated peptide cleavage fluorescence. calls only. actives 0.27% (n = 290,000). AID 2563;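 active means fall in fluorescence gain of 50% or more versus controls, with final raw signal at or below 3038400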;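 further: plate controls were neutral control wells for no effect and wells lacking membranes for full effect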
Target sequence (Q03530 whole entry, looked up): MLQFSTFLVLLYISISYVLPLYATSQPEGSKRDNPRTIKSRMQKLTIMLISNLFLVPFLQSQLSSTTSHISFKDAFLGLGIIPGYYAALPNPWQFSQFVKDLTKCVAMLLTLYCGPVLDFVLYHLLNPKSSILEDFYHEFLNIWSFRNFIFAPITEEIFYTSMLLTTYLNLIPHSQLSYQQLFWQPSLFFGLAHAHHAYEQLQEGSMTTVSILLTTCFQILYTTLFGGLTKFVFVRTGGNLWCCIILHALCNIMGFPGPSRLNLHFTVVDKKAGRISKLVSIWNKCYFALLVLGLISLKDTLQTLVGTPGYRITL
PLC-gamma1 inh: inhibitors of human phospholipase C gamma1 | inhibition, % at 12.2 µM | purified PLC-gamma1, fluorogenic substrate, fluorescence | actives 0.84% (n = 370,000) | P19174; in the data active means inhibition above about 9.5%
PfM18AAP inh-1: PfM18AAP enzyme inhibition | recombinant PfM18AAP, H-Glu-NHMec fluorogenic cleavage | inhibition, % at 7.35 µM | actives 1.2% (n = 290,000) | AID 1822;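 active means inhibition above the campaign mean inhibition over all tested compounds plus 3 SD, cut at about 28% in these data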;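 further: 0% = plate median of test compound wells and 100% = 2 mM ZnCl2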
PLC-beta3 inh: inhibitors of human phospholipase C beta3; Q01970; Purified PLC-beta3, fluorogenic substrate, fluorescence; inhibition, % at 12.2 µM; actives 0.18% (n = 370,000); AID 720704; in the data active means inhibition above about 11%;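 further: 0% = median of compound wells on plate and 100% = full blocker control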
GC-A act: GC-A (human) enzyme activation; activation, % at 10 µM; actives 0.14% (n = 370,000); AID 1671463; HEK293 GC-A cells, cGMP TR-FRET, EC30 ANP; 0% at EC30 ANP, 100% saturating ANP; in the data active means activation above about 40%
PfM18AAP inh-2: PfM18AAP inhibition, confirmation | inhibition, % at 7.35 µM | AID 2170 | recombinant PfM18AAP, H-Glu-NHMec fluorogenic cleavage | shares compounds with PfM18AAP inh-1 | actives 28% (n = 2,400);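 active means mean inhibition over replicate wells above the hit cutoff set for the earlier primary screen, cut at about 29% in these data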;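 further: 0% = median of test compound wells and 100% = 2 mM ZnCl2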
CTSL1 counter: counter-screen for PFM18AAP inhibitors: confirmation of human cathepsin L inhibitors; shares compounds with PfM18AAP inh-1; purified cathepsin L1, Z-Leu-Arg-MCA fluorescence; inhibition, % at 5.96 µM; 2,400 tested, under 10 active; AID 2178;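 active means average inhibition across replicates above the hit cutoff set in the earlier primary screen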;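 further: 0% = median of test compound wells and 100% = Z-Phe-Ala-diazomethylketone 1 µM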
Target sequence (P07711 whole entry, looked up): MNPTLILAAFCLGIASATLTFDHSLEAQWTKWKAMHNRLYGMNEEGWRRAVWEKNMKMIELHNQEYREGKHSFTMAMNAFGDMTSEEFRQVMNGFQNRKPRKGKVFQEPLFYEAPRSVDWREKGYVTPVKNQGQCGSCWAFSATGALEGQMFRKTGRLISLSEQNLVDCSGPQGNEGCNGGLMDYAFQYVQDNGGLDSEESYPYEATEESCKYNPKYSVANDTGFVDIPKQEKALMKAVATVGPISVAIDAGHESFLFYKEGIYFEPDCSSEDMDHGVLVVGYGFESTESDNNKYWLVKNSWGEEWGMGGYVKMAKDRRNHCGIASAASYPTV
* hit, by the source's call.

`Cc1nn(C)c(Sc2ccccc2N)c1[N+](=O)[O-]` gave NPR2 activator 6.2, Rce1 inhib inactive, PLC-gamma1 inh 1.4, PfM18AAP inh-1 39.2*, PLC-beta3 inh 1.3, GC-A act 2.9, PfM18AAP inh-2 -12.9 and CTSL1 counter 0.3.
Screening CN(CC(=O)Nc1cc(S(=O)(=O)N2CCCCCC2)ccc1Cl)Cc1ccc2c(c1)OCO2 returned NPR2 activator 16.5, PLC-gamma1 inh -1.8, PLC-beta3 inh -5.7 and GC-A act 8.2.
Screening O=C(NNC(=O)c1cc(O)c(O)c(O)c1)NC1CCCCC1 returned NPR2 activator -5.8, Rce1 inhib inactive, PLC-gamma1 inh -1.0, PfM18AAP inh-1 46.5*, PLC-beta3 inh -2.1, GC-A act 6.6, PfM18AAP inh-2 11.4 and CTSL1 counter -2.9.
For O=C(NNC(=O)c1cccnc1)NC1CCCCC1 the results were NPR2 activator 4.7, Rce1 inhib inactive, PLC-gamma1 inh -1.2, PfM18AAP inh-1 3.4, PLC-beta3 inh 5.0 and GC-A act -1.6.
Screening Cc1ccccc1OCC(=O)NCC(=O)OCC(=O)c1ccc([N+](=O)[O-])cc1 returned NPR2 activator 0.8, PLC-gamma1 inh 1.3, PfM18AAP inh-1 46.3*, PLC-beta3 inh -3.4, GC-A act 2.5, PfM18AAP inh-2 -18.7 and CTSL1 counter -10.0.
`O=C(O)c1ccccc1C(=O)Nc1n[nH]c(=S)s1` gave Rce1 inhib inactive, PLC-gamma1 inh 5.2, PfM18AAP inh-1 62.6*, PLC-beta3 inh 3.8, PfM18AAP inh-2 8.7 and CTSL1 counter -2.7.
COC(=O)C1CN(C2CCCC2)CCS(=O)(=O)N1Cc1cn(Cc2ccc(OC)cc2)nn1 (stereo not given) was read as NPR2 activator 7.2, PLC-gamma1 inh 1.7, PLC-beta3 inh 2.6 and GC-A act 1.9.
CC(C)=CCc1c(O)ccc2c1OC(c1ccc(O)c(O)c1)CC2=O (stereo not given) was read as NPR2 activator 5.5, Rce1 inhib inactive, PLC-gamma1 inh -12.4, PfM18AAP inh-1 61.9*, PLC-beta3 inh -16.1, GC-A act 5.0, PfM18AAP inh-2 54.7* and CTSL1 counter 0.1.
Screening O=C(NC1CCCCCC1)C(=O)NC1CC1 returned NPR2 activator 3.8, Rce1 inhib inactive, PLC-gamma1 inh 4.4, PfM18AAP inh-1 -16.8, PLC-beta3 inh -3.4 and GC-A act -1.5.
`COc1ccc(Cn2ccc3ccc(-c4ccc5ccn(C(=O)C6CCCCC6)c5c4)cc32)cc1` gave NPR2 activator 0.8, PLC-gamma1 inh -67.4, PLC-beta3 inh -88.0 and GC-A act 3.5.
CN=c1scc(C)n1/N=C/c1ccc(O)c(O)c1O was read as NPR2 activator 0.2, Rce1 inhib inactive, PLC-gamma1 inh -6.9, PfM18AAP inh-1 47.4*, PLC-beta3 inh -12.6, GC-A act -7.5, PfM18AAP inh-2 22.2 and CTSL1 counter -5.1.
CN(CC(=O)Nn1cnnc1)S(=O)(=O)c1cc(Cl)ccc1Cl was read as NPR2 activator 0.8, Rce1 inhib inactive, PLC-gamma1 inh 1.0, PfM18AAP inh-1 43.7*, PLC-beta3 inh 2.0, GC-A act 1.7, PfM18AAP inh-2 44.9* and CTSL1 counter 3.2.
COc1ccc(NC(=S)NNc2ccc(S(=O)(=O)Nc3ccccc3C(=O)O)cc2[N+](=O)[O-])cc1 was read as NPR2 activator -1.6, Rce1 inhib inactive, PLC-gamma1 inh 5.5, PfM18AAP inh-1 63.9*, PLC-beta3 inh 4.0, GC-A act -4.3, PfM18AAP inh-2 41.9* and CTSL1 counter -1.7.
For CN(C)/C=C1\NC(=S)N(c2ccccc2)C1=O the results were NPR2 activator -1.5, PLC-gamma1 inh 6.6, PfM18AAP inh-1 73.4*, PLC-beta3 inh 7.8, GC-A act -1.7, PfM18AAP inh-2 50.9* and CTSL1 counter 3.7.
Cn1c(-c2ccc(Cl)nc2)nc2ccccc21 was read as NPR2 activator 1.5, Rce1 inhib inactive, PLC-gamma1 inh -9.3, PfM18AAP inh-1 33.6*, PLC-beta3 inh -17.0, GC-A act 0.3, PfM18AAP inh-2 -51.1 and CTSL1 counter -2.8.
`Cc1cccc(OC(C)CCN2CCC(C(O)(c3ccccc3)c3ccccc3)CC2)c1` (stereo not given) gave NPR2 activator -10.0, PLC-gamma1 inh 2.4, PLC-beta3 inh 3.9 and GC-A act -17.5.
Screening COCCNC(=S)N(C)[C@H]1C[C@H]2c3[nH]c4ccccc4c3CCN2C(=O)[C@H]1[C@H](C)O returned NPR2 activator 25.0, PLC-gamma1 inh inactive, PLC-beta3 inh inactive and GC-A act 26.2.
Screening COc1ccc(NC(=S)c2ccc3ccccc3n2)cc1 returned Rce1 inhib inactive, PfM18AAP inh-1 47.3*, PfM18AAP inh-2 4.2 and CTSL1 counter -4.8.
`CCOc1cc(/C=N/Nc2nnc(C)n2N)ccc1OC(C)=O` gave NPR2 activator -0.6, Rce1 inhib inactive, PLC-gamma1 inh 8.3, PfM18AAP inh-1 33.5*, PLC-beta3 inh -0.2, GC-A act -5.2, PfM18AAP inh-2 -59.0 and CTSL1 counter -0.1.
COc1cc(OC)cc(C(=O)NCc2n[nH]c(=S)n2-c2ccccc2)c1 was read as NPR2 activator 1.9, Rce1 inhib inactive, PLC-gamma1 inh 1.4, PfM18AAP inh-1 16.2, PLC-beta3 inh 0.4 and GC-A act 1.9.
`O=C(c1cccc(S(=O)(=O)N2CCc3ccccc3C2)c1)N1CCN(c2ccc(O)cc2)CC1` gave NPR2 activator -1.1, Rce1 inhib inactive, PLC-gamma1 inh 1.4, PfM18AAP inh-1 35.6*, PLC-beta3 inh 2.1, GC-A act 0.7, PfM18AAP inh-2 -4.8 and CTSL1 counter 4.2.
Screening CCOC(=O)C1CN(S(=O)(=O)c2ccc(C)cc2)c2cc(S(=O)(=O)CC)ccc2O1 (stereo not given) returned NPR2 activator -1.6, PLC-gamma1 inh 1.9, PfM18AAP inh-1 7.8, PLC-beta3 inh 2.1 and GC-A act 6.2.
Screening COC(=O)c1cc(C2(c3c[nH]c4ccccc34)CCN(C(=O)OC(C)(C)C)CC2)n2ccccc12 returned NPR2 activator 3.8, PLC-gamma1 inh -264.5, PLC-beta3 inh -366.7 and GC-A act -3.9.
`Cc1c(Cl)cccc1NC(=O)c1ncn[nH]1` gave NPR2 activator -1.0, Rce1 inhib inactive, PLC-gamma1 inh 1.9, PfM18AAP inh-1 37.3*, PLC-beta3 inh -9.5, GC-A act -2.1, PfM18AAP inh-2 36.1* and CTSL1 counter 0.5.
